In assay [1] the target is Paired box protein Pax-6 (Homo sapiens) (UniProt P26367). Description: ATG_Pax6_CIS: Attagene CIS-FACTORIAL HepG2 Assay for human Paired Box 6 (PAX6) (AID 2282956). The note with it: HepG2 CIS-FACTORIAL PAX6 reporter transcription, RNA readout; actives raise or lower the signal. In outline:
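Values derive from bidirectional curve fitting of reporter mRNA signal relative to DMSO. HepG2 cells bearing transfected cis-regulated MRTUs were exposed for 24 h; transcripts were read by RT-PCR and capillary electrophoresis.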

Assay [2] is described as follows: ATG_PXRE_CIS: Attagene CIS-FACTORIAL HepG2 Assay for human Pregnane X Receptor Element (PXRE) (AID 2282957). The note with it: HepG2 Attagene CIS-FACTORIAL PXRE reporter, mRNA; actives raise or lower the signal. In outline: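 Using HepG2 transfected with multiple reporter transcription units, endogenous factor-driven transcription was scored as reporter mRNA after 24 h exposure.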

The nature of assay [3]: ATG_RORE_CIS: Attagene CIS-FACTORIAL HepG2 Assay for human RAR-related Orphan Receptor Element (RORE) (AID 2282959). The note with it: HepG2 Attagene cis-factorial RORE reporter, mRNA; actives raise or lower the signal. In outline:
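A 24-hour exposure of transfected HepG2 hepatoma cells precedes RNA isolation and reporter RT-PCR. Labeled products are digested with HpaI and resolved by capillary electrophoresis, with gain or loss of signal scored relative to DMSO.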

Assay [4] can be described thus: ATG_Sox_CIS: Attagene CIS-FACTORIAL HepG2 Assay for human SRY-box transcription factor (SOX) (AID 2282960). The settings on record: HepG2 Attagene cis-factorial SOX reporter, mRNA; actives raise or lower the signal. The method in brief:
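HepG2, cis reporter units, 24 h exposure. Reporter mRNA: RT-PCR → FAM labelling → HpaI → CE fluorescence. Bidirectional fit vs DMSO.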

Assay [5] addresses Transcription factor Sp1 (Homo sapiens) (UniProt P08047). Description: ATG_Sp1_CIS: Attagene CIS-FACTORIAL HepG2 Assay for human Specificity Protein 1 (Sp1) (AID 2282961). The note with it: HepG2 Sp1 cis-reporter transcription, actives raise or lower the signal. In outline: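 Liver-derived HepG2 cells, cis-element reporter library, 24 h treatment; RNA isolated, cDNA amplified with reporter-specific primers, FAM-labeled fragments sized on capillary analyzer. DMSO baseline, bidirectional curve fit.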

A short description of assay [6]: ATG_SREBP_CIS: Attagene CIS-FACTORIAL HepG2 Assay for human Sterol Regulatory Element Binding (SREBP) (AID 2282962). The settings on record: HepG2 Attagene cis-factorial SREBP reporter, mRNA; actives raise or lower the signal. In outline: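 Values derive from bidirectional curve fitting with DMSO as baseline. The underlying measurement is reporter mRNA from cis-element-regulated units in transiently transfected HepG2, quantified by RT-PCR and capillary electrophoresis after 24 h exposure.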

The target in assay [7] is Signal transducer and activator of transcription 3 (Homo sapiens) (UniProt P40763). Description: ATG_STAT3_CIS: Attagene CIS-FACTORIAL HepG2 Assay for human Signal Transducer and Activator of Transcription 3 (STAT3) (AID 2282963). The settings on record: HepG2, Attagene cis-factorial STAT3 reporter transcription; actives raise or lower the signal. In outline:
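Cis-factorial format: endogenous transcription factors in HepG2 drive transfected reporter units. After 24 h treatment, reporter RNA was reverse-transcribed, amplified, FAM-labelled and HpaI-digested before CE analysis; activity scored in both directions against DMSO.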

The nature of assay [8]: ATG_TA_CIS: Attagene CIS-FACTORIAL HepG2 Assay for human TA Basal Promoter (AID 2282964). The settings on record: HepG2 Attagene CIS-factorial TA basal promoter reporter; actives raise or lower the signal. The method in brief:
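Background internal-marker endpoint from a 52-component HepG2 cis-reporter panel. Cells treated 24 h; reporter transcripts quantified via RT-PCR and CE fluorescence against DMSO baseline.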

A short description of assay [9]: ATG_TCF_b_cat_CIS: Attagene CIS-FACTORIAL HepG2 Assay for human T-Cell-Factor with beta-catenin (TCF/b-cat) (AID 2282965). The settings on record: HepG2 TCF/beta-catenin cis-reporter transcription, actives raise or lower the signal. The method in brief:
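Endogenous transcription factor activity is captured through cis-promoter reporter constructs transiently introduced into human HepG2 liver cells. Induced reporter mRNA is measured after 24 h and fitted bidirectionally relative to DMSO.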

Assay [10] can be described thus: ATG_TAL_CIS: Attagene CIS-FACTORIAL HepG2 Assay for human TAL Basal Promoter (AID 2282966).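 Note: background control endpoint measuring basal TAL promoter reporter mRNA not a specific factor.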 The settings on record: HepG2 Attagene cis-factorial TAL promoter reporter; actives raise or lower the signal. In outline: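 After 24 hours of chemical exposure, transfected HepG2 cells yielded RNA that was converted to 6-FAM-labelled, HpaI-digested reporter fragments for capillary electrophoresis. Values derive from bidirectional fitting against DMSO controls.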

Assay [11] in a line: ATG_TGFb_CIS: Attagene CIS-FACTORIAL HepG2 Assay for human Transforming Growth Factor (TGF) (AID 2282967). The note with it: HepG2 Attagene CIS TGFb reporter, mRNA transcription; actives raise or lower the signal. In outline: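 Liver HepG2 line, cis-factorial reporter panel, 24 h dosing. Quantitation: RT-PCR products labeled with 6-FAM, cut with HpaI, resolved by capillary electrophoresis; DMSO-referenced bidirectional analysis.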

Assay [12] can be described thus: ATG_VDRE_CIS: Attagene CIS-FACTORIAL HepG2 Assay for human Vitamin D Receptor Element (VDRE) (AID 2282968). The settings on record: HepG2 VDRE cis-reporter transcription, actives raise or lower the signal. In outline:
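Measures endogenous factor activity through cis-element-driven reporter transcripts in transiently transfected HepG2. Cells are treated 24 h; reporter mRNA is quantified by RT-PCR and capillary electrophoresis; fitting is bidirectional.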

Assay [13] has as its target Nuclear receptor subfamily 1 group I member 3 (Homo sapiens) (UniProt Q14994). The assay is described as follows: ATG_CAR_TRANS: Attagene TRANS-FACTORIAL HepG2 Assay for human Constitutive Androstane Receptor (CAR) (AID 2282969; active = hit-call score of the fitted dose curve at least 0.9, where 1 is the maximum;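 note: activators raise reporter mRNA above DMSO so AC50 marks induction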). The settings on record: HepG2 Attagene TRANS-FACTORIAL CAR reporter. The method in brief: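 Signal is reporter mRNA induction relative to DMSO, measured 24 h after dosing by RT-PCR with fluorescent primer extension and capillary electrophoresis. Human HepG2 liver cells carried transiently transfected chimeric NR-Gal4/GAL4-UAS reporter constructs.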

Assay [14] addresses Estrogen receptor (Homo sapiens) (UniProt P03372). The assay is described as follows: ATG_ERa_TRANS: Attagene TRANS-FACTORIAL HepG2 Assay for human Estrogen Receptor alpha (ERa) (AID 2282970; active = hit-call score of the fitted dose curve at least 0.9, where 1 is the maximum). The settings on record: HepG2 Attagene TRANS ERa GAL4 reporter, mRNA. In outline: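 Liver-derived HepG2 cells expressing chimeric nuclear receptor-Gal4 proteins from transient transfection were exposed for 24 hours. Gain of reporter mRNA signal versus DMSO, read by capillary electrophoresis of FAM-labelled PCR products, was recorded.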

The target of assay [15] is X-box-binding protein 1 (Homo sapiens) (UniProt P17861). Description: ATG_Xbp1_CIS: Attagene CIS-FACTORIAL HepG2 Assay for human X-box Binding Protein 1 (XBP1) (AID 2282972). The note with it: HepG2 XBP1 cis-element reporter, Attagene multiplex; actives raise or lower the signal. In outline: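 Human hepatoma HepG2, cis-element reporter system, 24 h treatment; mRNA quantified by RT-PCR/CE fluorescence; fit relative to DMSO.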

Assay [16] in a line: ATG_M_19_TRANS: Attagene TRANS-FACTORIAL HepG2 Assay for M19 Transcription Factor (Internal Marker) (AID 2282974; active = hit-call score of the fitted dose curve at least 0.9, where 1 is the maximum). The settings on record: HepG2 Attagene TRANS-FACTORIAL M19 internal marker reporter. In outline: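 Transfected HepG2 (GAL4-UAS MRTUs), 24 h compound, TriZol RNA, DNase-treated RT, reporter PCR, FAM label, HpaI digest, CE fluorescence; gain vs DMSO.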
Assay [17] is described as follows: ATG_GAL4_TRANS: Attagene TRANS-FACTORIAL HepG2 Assay for GAL4 (Internal Marker) (AID 2282976; active = hit-call score of the fitted dose curve at least 0.9, where 1 is the maximum). The settings on record: HepG2 Attagene TRANS GAL4 internal marker reporter. The method in brief: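 First, HepG2 cells were transfected with reporter units under GAL4-UAS control. Next, they were treated with chemical for 24 h. Finally, RNA was reverse-transcribed, PCR-amplified, FAM-labelled and resolved by capillary electrophoresis, with induction scored against DMSO.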

Assay [18] has as its target Steroid hormone receptor ERR1 (Homo sapiens) (UniProt P11474). Description: ATG_ERRa_TRANS: Attagene TRANS-FACTORIAL HepG2 Assay for human Estrogen-Related Receptor alpha (ERRa) (AID 2282971; active = hit-call score of the fitted dose curve at least 0.9, where 1 is the maximum). The note with it: HepG2 Attagene TRANS reporter, ERRa transactivation. In outline: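 Reporter transcript induction was quantified by RT-PCR and capillary electrophoresis of FAM-labelled, HpaI-cut products after 24 h treatment of HepG2 cells carrying transiently transfected GAL4-UAS reporter units and an exogenous ERRa-Gal4 fusion; activity scored as increase over DMSO.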

A short description of assay [19]: ATG_PPRE_CIS: Attagene CIS-FACTORIAL HepG2 Assay for human Peroxisome Proliferator-activated Response Element (PPRE) (AID 2282958). The note with it: HepG2 PPRE cis-element reporter, Attagene transcription factor profiling; actives raise or lower the signal. The method in brief: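 PPRE activity in HepG2: transient cis-reporter transfection, 24 h compound incubation, reporter mRNA by RT-PCR and CE fluorescence; gain/loss fitted against DMSO.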

Assay [20] has as its target Estrogen-related receptor gamma (Homo sapiens) (UniProt P62508). The assay is described as follows: ATG_ERRg_TRANS: Attagene TRANS-FACTORIAL HepG2 Assay for human Estrogen-Related Receptor gamma (ERRg) (AID 2282977; active = hit-call score of the fitted dose curve at least 0.9, where 1 is the maximum;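 note: hits increase reporter signal over DMSO so potencies reflect activators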). The settings on record: HepG2 Attagene TRANS reporter, ERRg transactivation. In outline:
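Readout: fluorescent reporter-mRNA fragments resolved by capillary electrophoresis after RT-PCR and HpaI cut. Cells: transiently transfected HepG2 carrying GAL4-UAS reporters driven by exogenous NR-Gal4 chimeras, dosed 24 h. Activity fitted upward relative to DMSO baseline.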

The values that follow come from PubChem BioAssay (EPA / NIEHS).

Structures are written as SMILES. Results filed as inconclusive are left out. Active and inactive are the calls of the source. Rule for the calls, unless noted: active = hit-call score of the fitted dose curve at least 0.9, where 1 is the maximum; inactive = score below 0.9.

Sequence of Estrogen receptor (Homo sapiens) (P03372 whole entry, looked up, the tested form may be a part): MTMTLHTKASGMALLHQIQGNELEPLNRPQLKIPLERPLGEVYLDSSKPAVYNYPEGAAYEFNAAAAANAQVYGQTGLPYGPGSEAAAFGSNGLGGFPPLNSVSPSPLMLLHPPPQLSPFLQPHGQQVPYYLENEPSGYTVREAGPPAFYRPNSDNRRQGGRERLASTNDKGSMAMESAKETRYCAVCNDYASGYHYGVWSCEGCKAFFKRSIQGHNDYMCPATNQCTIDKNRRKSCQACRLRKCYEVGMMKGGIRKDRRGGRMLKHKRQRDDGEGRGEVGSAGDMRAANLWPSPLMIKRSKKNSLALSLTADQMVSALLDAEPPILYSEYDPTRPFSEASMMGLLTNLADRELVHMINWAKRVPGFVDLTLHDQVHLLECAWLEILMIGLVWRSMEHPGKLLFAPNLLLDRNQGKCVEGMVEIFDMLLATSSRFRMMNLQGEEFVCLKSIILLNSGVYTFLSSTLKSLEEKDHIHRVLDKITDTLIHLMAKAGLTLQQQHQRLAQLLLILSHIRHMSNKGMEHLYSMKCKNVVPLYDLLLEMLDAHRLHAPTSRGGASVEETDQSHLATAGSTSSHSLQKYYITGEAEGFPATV
Sequence of X-box-binding protein 1 (Homo sapiens) (P17861 whole entry, looked up): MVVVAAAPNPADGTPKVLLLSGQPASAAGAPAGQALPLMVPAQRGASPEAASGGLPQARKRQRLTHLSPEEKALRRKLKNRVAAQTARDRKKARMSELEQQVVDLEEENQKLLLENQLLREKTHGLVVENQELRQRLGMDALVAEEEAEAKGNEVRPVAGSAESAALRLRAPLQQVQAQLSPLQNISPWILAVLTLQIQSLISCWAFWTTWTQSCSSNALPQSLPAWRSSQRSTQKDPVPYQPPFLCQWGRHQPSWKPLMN
Sequence of Signal transducer and activator of transcription 3 (Homo sapiens) (P40763 whole entry, looked up): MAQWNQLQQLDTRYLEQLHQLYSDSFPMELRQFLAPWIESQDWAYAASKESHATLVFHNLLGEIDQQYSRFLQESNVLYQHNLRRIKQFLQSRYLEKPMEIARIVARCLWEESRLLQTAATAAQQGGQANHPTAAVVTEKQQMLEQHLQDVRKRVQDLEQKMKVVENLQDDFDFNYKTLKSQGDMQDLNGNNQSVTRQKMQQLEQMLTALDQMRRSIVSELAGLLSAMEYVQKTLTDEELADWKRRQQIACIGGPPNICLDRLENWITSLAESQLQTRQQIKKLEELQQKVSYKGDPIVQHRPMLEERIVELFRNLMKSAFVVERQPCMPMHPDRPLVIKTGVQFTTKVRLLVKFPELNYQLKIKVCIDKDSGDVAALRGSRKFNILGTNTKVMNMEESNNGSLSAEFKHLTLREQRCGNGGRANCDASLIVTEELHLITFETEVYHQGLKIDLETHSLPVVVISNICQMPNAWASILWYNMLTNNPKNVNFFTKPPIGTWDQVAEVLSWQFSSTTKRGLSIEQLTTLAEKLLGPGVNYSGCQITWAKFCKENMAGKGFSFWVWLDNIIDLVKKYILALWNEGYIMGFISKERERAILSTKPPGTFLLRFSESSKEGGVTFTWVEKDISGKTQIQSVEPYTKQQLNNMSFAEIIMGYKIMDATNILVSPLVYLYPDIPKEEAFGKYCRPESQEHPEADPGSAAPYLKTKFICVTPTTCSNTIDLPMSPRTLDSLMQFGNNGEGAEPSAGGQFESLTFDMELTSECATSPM
Sequence of Transcription factor Sp1 (Homo sapiens) (P08047 whole entry, looked up, the tested form may be a part): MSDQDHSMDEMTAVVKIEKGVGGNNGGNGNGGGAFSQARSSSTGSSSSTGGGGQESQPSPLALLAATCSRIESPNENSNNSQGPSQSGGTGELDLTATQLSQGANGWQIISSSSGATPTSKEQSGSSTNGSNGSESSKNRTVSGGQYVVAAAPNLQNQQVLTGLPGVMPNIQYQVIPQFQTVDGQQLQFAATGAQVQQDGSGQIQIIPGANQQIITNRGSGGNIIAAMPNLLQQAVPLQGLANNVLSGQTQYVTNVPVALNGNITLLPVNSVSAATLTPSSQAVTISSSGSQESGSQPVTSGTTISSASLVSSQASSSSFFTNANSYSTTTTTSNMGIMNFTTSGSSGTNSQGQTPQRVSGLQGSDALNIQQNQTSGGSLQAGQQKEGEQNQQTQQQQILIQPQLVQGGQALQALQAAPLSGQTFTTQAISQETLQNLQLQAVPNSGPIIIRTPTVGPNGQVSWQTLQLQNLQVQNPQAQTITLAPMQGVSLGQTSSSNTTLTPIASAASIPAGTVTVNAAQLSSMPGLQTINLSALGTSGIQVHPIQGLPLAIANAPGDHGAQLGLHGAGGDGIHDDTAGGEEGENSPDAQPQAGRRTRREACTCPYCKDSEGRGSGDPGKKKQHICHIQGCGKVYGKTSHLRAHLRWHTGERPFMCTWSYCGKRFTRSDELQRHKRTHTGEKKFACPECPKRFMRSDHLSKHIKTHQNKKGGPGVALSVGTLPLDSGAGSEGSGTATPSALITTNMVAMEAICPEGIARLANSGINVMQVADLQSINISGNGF
Sequence of Paired box protein Pax-6 (Homo sapiens) (P26367 whole entry, looked up): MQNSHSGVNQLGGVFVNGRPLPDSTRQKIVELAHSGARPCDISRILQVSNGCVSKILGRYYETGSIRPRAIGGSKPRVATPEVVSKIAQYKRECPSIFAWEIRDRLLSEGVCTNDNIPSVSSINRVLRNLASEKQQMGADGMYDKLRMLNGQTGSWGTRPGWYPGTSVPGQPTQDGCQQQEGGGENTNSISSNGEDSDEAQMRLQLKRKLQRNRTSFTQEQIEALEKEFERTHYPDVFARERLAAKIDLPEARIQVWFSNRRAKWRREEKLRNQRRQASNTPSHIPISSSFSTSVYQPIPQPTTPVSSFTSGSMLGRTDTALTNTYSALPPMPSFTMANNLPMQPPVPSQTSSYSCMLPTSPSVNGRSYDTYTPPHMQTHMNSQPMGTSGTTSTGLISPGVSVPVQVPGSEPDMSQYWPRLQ
Sequence of Steroid hormone receptor ERR1 (Homo sapiens) (P11474 whole entry, looked up, the tested form may be a part): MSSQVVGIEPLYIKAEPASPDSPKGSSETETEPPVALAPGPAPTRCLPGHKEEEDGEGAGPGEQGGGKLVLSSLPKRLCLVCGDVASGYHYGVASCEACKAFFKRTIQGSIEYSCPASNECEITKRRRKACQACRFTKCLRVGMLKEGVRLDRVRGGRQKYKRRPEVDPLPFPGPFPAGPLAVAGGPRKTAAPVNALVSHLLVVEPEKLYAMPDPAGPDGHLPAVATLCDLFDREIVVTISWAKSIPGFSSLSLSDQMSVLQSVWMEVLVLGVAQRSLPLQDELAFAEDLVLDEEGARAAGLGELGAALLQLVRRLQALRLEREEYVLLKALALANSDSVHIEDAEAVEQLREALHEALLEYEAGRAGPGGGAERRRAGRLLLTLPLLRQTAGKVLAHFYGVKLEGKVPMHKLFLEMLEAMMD
Sequence of Estrogen-related receptor gamma (Homo sapiens) (P62508 whole entry, looked up, the tested form may be a part): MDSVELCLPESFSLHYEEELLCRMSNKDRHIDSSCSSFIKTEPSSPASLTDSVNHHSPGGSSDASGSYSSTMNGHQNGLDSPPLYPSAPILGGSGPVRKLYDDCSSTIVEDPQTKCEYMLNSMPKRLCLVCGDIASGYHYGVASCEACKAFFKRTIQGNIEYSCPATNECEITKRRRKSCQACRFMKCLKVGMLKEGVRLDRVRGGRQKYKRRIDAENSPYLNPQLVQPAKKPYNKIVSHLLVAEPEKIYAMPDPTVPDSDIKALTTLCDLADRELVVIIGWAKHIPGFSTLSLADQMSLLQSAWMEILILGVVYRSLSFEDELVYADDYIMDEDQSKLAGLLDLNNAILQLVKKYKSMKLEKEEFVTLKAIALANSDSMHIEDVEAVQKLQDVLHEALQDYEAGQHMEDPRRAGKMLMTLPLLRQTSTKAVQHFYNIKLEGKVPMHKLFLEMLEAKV
Sequence of Nuclear receptor subfamily 1 group I member 3 (Homo sapiens) (Q14994 whole entry, looked up, the tested form may be a part): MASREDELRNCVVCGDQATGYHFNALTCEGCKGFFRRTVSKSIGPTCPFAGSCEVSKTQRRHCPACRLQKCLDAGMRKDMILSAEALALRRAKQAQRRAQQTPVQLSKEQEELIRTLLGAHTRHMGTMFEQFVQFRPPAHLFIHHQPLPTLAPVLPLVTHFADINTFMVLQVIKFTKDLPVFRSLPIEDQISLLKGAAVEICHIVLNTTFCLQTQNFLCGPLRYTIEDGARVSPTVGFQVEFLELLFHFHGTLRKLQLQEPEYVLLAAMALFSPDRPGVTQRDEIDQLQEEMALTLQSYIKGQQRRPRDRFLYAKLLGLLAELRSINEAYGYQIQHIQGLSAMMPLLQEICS

Take `C=C(C)C(=O)OCCO`: the molecule was classed as inactive in assay [1], in assay [2], in assay [3], in assay [4], in assay [5] and in [6]. In addition, the molecule was classed as inactive in assay [7], in [8], in assay [9], in assay [10], in assay [11] and in [12]. Moreover, the outcome in assay [13], in assay [14], in assay [15], in [16] and in [17] was inactive.

For the molecule `SCCc1cnccn1`, the result in [1], in assay [3], in [4], in [5], in assay [6] and in assay [7] was inactive. The call in [8], in assay [9], in [11], in assay [18], in [15] and in assay [17] was inactive. For the same molecule, the AC50 (usually the midpoint of the concentration-response curve, whichever way the signal moves) was 78.1 µM (active) in assay [2] and 100 µM (active) in assay [10].

With `O=C(C(Cl)Cl)N1CCOC12CCCCC2`, the AC50 in assay [1] is 13.1 µM (active); in assay [8] it was 12 µM (active). The outcome in assay [2], in assay [19], in assay [4], in assay [5], in assay [6] and in [7] was inactive. The molecule was called inactive in assay [9], in [10], in assay [11], in assay [12], in [15] and in [16].

As to `C1CN(SSN2CCOCC2)CCO1`, the molecule was classed as inactive in assay [1], in [2], in assay [19], in assay [4], in [6] and in [7]. In addition, the molecule was called inactive in assay [8], in [9], in assay [10], in assay [11], in [12] and in [14]. The molecule was called inactive in [18], in [15], in assay [16] and in [20].

In the case of `C[C@]12C=CC(=O)C=C1CC[C@@H]1[C@@H]2[C@@H](O)C[C@@]2(C)[C@H]1CC[C@]2(O)C(=O)CO`, the molecule was classed as inactive in assay [1], in [3], in assay [4], in assay [5], in assay [6] and in assay [7]. Moreover, the result in [8], in assay [9], in assay [10], in [11], in assay [18] and in assay [15] was inactive. The call in [16], in assay [17] and in assay [20] was inactive. The AC50 in assay [2] is 100 µM (active).

For `Oc1ccc(Cl)cc1Cc1cc(Cl)ccc1O`, the concentration at half-maximal activity (AC50) in assay [1] was 11.1 µM (active); in assay [19], 4.48 µM (active); in [6] it was 7.54 µM (active); in assay [9], 18.8 µM (active); in assay [11], 11.1 µM (active); in assay [15] it was 6.64 µM (active). The molecule was classed as inactive in assay [2], in assay [4], in assay [5], in assay [7], in assay [8] and in [10]. Also, the call in assay [14] was inactive.
